Measurements as given in PubChem BioAssay AID1471 (National Center for Advancing Translational Sciences (NCATS), 2008).
The whole screen tested about 230,000 compounds, of which about 310 (0.13%) were called active. Not shown: some 2% with an inconclusive outcome. The call rests on the fitted dose curve; in most records, active means well fitted activation curve with a large enough effect; inconclusive means small, poorly fitted or top-dose-only effect; inactive means no such curve, though single readings can be large or run the other way. For the sample, actives were picked, then their nearest neighbours and some compounds at random.

assay: qHTS Multiplex Assay to Identify Dual Action Probes in a Cell Model of Huntington: Cytoprotection (ATP); settings: PC12 HTT-Q103 induced, ATP luminescence, 40 h; series mostly up to 56.4 µM; cytoprotection (ATP increase): at the top concentration; further: nearly all actives have a fitted effect of over 45% in size;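 on cytoprotection (ATP increase): toxic huntingtin expression switched on by the ecdysone agonist tebufenozide; % of control where 0% means no effect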
Excerpt: NIH Chemical Genomics Center [NCGC]
NIH Molecular Libraries Probe Production centers Network [MLPCN]
Assay Submitter (PI): Wei Zheng
Huntington's disease is a neurodegenerative disorder caused by a trinucleotide repeat expansion in Exon 1 of the Huntingtin gene. The CAG trinucleotide encodes glutamine and polyglutamine expansions cause cell death in selective areas of the brain. Huntington polyglutamine repeats have the tendency to form aggregates which are observable in later stages of the disease. The exact nature of the aggregates, whether toxic, protective, or insignificant, is unclear.
A stable PC12 cell line containing a gene fusion of Exon 1 of the Huntingtin gene linked to GFP under the control of the inducible ecdysone promoter were used as the cell-based model of Huntington Disease for high throughput screening. Exon 1 of the Huntingtin gene contained an expansion of 103 polyglutamines (Q103) which, when expressed, caused cell death and distinct, bright GFP aggregates. The amount of cell death and the size and intensity of GFP aggregates increased over time and induction level. The cell death were quantified with a measurement of ATP content in the cells. A maximal 40-50% of cell death was observed when the Huntington gene was induced in this cell line.
We optimized this assay in a homogeneous 1536 well format. A quantitative high throughput screen (qHTS) was conducted on the PC12 cells which were induced to express the toxic fusion construct. Small molecules which prevented cell death were identified by using a luminescent ATP quantification method (Perkin Elmer's ATPlite).
PC12 cells stably containing a construct with an ecdysone inducible promoter expressing GFP fused to the exon 1 of HTTQ103 (Huntington protein which containing a 103 ployglutamine expansion) were used.
NCGC Assay Protocol Summary:
Sequence, Parameter, Description
1, Reagent, 5 uL 1500 cells/well 1536 TC treated White clear bottom plate
2, Compound, 23 nL Tebufenozide inducer (100 nM final) to all columns
3, Compound, 23 nL 40 uM to 0.5 nM Libraries
5, Reagent, 5 ul ATPLite cell death assay reagent
6, Detector, 4 sec integration with a Viewlux Luminescent
Media consisted of phenol red free DMEM + 5% equine serum (Hyclone # SH30072.03 ), 5% supplemented Bovine Calf Serum (Hyclone # SH30074.03 ), 1x pen/strep, no G418
Control columns: 1 = DMSO, 2= 2 uM teb dilns (1:1), 4 = 100 nM Teb inducer. Sample columns received 100 nM Teb.

Cytoprotection (ATP increase), inactive:
CCCCCCCC/C=C\CCCCCCCC(=O)NCC(=O)O -16%, CC(=O)Oc1ccccc1C1=NN(C(C)=O)C(c2ccccc2)C1 (stereo not given) 1.76%, CCCN(CCc1ccccc1)C1CCc2c(O)cccc2C1 (stereo not given) -47.4%, CCOC(=O)C1=C(C)c2ccccc2OC1C(=O)OCC (stereo not given) -21.5%, O=C(O)C[C@@H]1NC(=O)[C@H](Cc2ccccc2)NC1=O 1.88%, CCOC(=O)C1CSC(CC(=O)Nc2ccc(OCC)cc2)C(=O)N1 (stereo not given) 0.901% [at 10 µM], COc1ccc(N2CCN(CCNC(=O)c3nnc(Cc4c(F)cccc4Cl)o3)CC2)cc1 7.41% [at 0.074 µM], CCCCS(=O)(=O)N1C2=NC(C(=O)OC)=C(C(=O)OC)[C@@H]3N(Cc4ccccc4)c4ccccc4[C@]23C[C@H]1C(=O)OC 21.8% [at 10 µM], CC(C)C1=CC2=CC[C@H]3[C@](C)(C(=O)O)CCC[C@]3(C)C2CC1 (stereo not given in full) 20.6%, COc1ccc(-c2[nH]nc(-c3ccccc3)c2-c2nc3ccccc3[nH]2)cc1 -25.5%, O=C(N/N=C/c1cccc2cccnc12)[C@H]1C[C@@H]1c1ccccc1 23.6% [at 10 µM], O=C(Cn1cnc2c(nnn2Cc2ccc(F)cc2)c1=O)NCc1ccc2c(c1)OCO2 7.52% [at 10 µM], C[C@@H]1C(c2ccc(F)cc2)=NN(c2ccc(Br)cc2)[C@H]1C(=O)N1CCOC1=O -34.3%, Cc1cc(=O)oc(C)c1C(=O)NCCN(C)Cc1ccccc1 2.05%, COc1ccc(-c2nc(-c3ccccc3)oc2Nc2ccc3ccccc3c2)cc1 0.363%, COc1ccc2c(c1)O[C@@H](c1ccc3c(c1)OCO3)[C@H](OC(=O)NCc1ccco1)C2=O -13.3%, O=C(O)CCC(=O)O -56.6%, CCCCCCCCCCCCCCCCO -9.09%, CCCCCCCC1=Cc2ccc(F)cc2C(C(C(=O)OC)C(=O)OC)N1C(=O)OC (stereo not given), NC(=O)C1CCN(C(=O)c2ccc(-c3ccccc3)cc2)CC1 7.6%, COc1ccccc1CN(C)c1nnnn1-c1ccccc1 -28%, COc1ccccc1N1CCN(C(=O)CN(Cc2ccc(Cl)cc2)S(C)(=O)=O)CC1 -17.7%, CCN1C(=O)N[C@@H](c2ccccc2)[C@H](C(C)=O)[C@H]1C -16.1% [at 10 µM], CC(=O)N(CC(O)CO)c1c(I)c(C(=O)NCC(O)CO)c(I)c(C(=O)NCC(O)CO)c1I (stereo not given) -5.53%, CCNc1nc(NC(C)C)nc(OCCOC(=O)c2ccccc2)n1 -7.6% [at 10 µM], C/C=C/C=N/NC(=O)c1ccncc1 -10.9%, CCCCC/C=C\C/C=C\CCCCCCCCCC(=O)NCC(=O)O 2.32%, O=P(O)(O)C(O)c1ccc2ccccc2c1 (stereo not given) -34.5%, COc1ccc(-c2nc3c(c4c2C[C@H](c2ccccc2)OC4)CN(C(=O)C2CC2)CC3)c(C)c1 6.89% [at 10 µM], Cc1cccc(C)c1NC(=O)NC1=CCCN1C -5.92%, NC(=O)c1c(NC(=O)CSc2nc(N)cc(=O)[nH]2)sc2c1CCCC2 2.28% [at 10 µM], CC(C)(CNC(=O)c1ccc(Cl)c(S(=O)(=O)N2CCc3ccccc3C2)c1)N1CCOCC1 -28.4%, COc1cc(OC)c2c(c1)OC(=O)CC2c1cc(OC)c(OC)c(OC)c1 (stereo not given) 10.6%, CC(C)(C)OC(=O)NCCCCC1=CC2=CC(=O)C(C)(OC(=O)c3cccs3)C(=O)C2=CO1 (stereo not given) -20.7%, Cc1csc(-c2nc3ccccc3n2C)n1 -116% [at 1.9 µM], CO[C@@]12[C@@H](COC(N)=O)C3=C(C(=O)C(C)=C(N)C3=O)N1C[C@@H]1N[C@@H]12 -173%, CC(N)(C(=O)O)c1ccc(-c2nn[nH]n2)cc1 (stereo not given) -10.3%, CCN1C(=O)N[C@@H](c2ccccc2)C(C(=O)OC)=C1C -11.9% [at 10 µM], CCOC(=O)N1CCN(CC(=O)Nc2ccc(F)cc2)CC1 -4.62% [at 10 µM], CCOC(=O)c1c(NC(=O)CSc2nnc(CNc3ccc(C)cc3C)o2)sc(C)c1C 33% [at 10 µM], COc1cc2c(cc1OC)CC(=O)N(CCCN(C)C[C@H]1Cc3cc(OC)c(OC)cc31)CC2 32.3%, N#Cc1ccc(-c2ccc(F)cc2)nc1Sc1ccccc1 -6.63%, C=CC1(C)CC(=O)C2(O)C(C)(O1)C(OC(C)=O)C(O)C1C(C)(C)CCC(O)C12C (stereo not given) 1.35%, Clc1ccc(C(Cn2ccnc2)OCc2ccsc2Cl)c(Cl)c1 (stereo not given) -66.1%, C/C(CC(=O)NC(C)c1ccccc1)=N\NC(N)=S (stereo not given) 8.79% [at 10 µM], COc1ccc(CCCOC(Cn2ccnc2)c2ccc(OC)cc2)cc1 (stereo not given), C/C=C(\C)C(=O)O[C@H]1CC(C)=C2C(=O)C=C(C)C2[C@@H]2OC(=O)[C@@](C)(OC(=O)C=C(C)C)C21 (stereo not given in full) 11.5%, COC(C)C(C(=O)OCC1=CCN2CC[C@H](O)[C@@H]12)C(C)C (stereo not given in full) -53.3%, CC1=C(C/C=C(\C)CCCC(C)CCCC(C)CCCC(C)C)C(=O)c2ccccc2C1=O (stereo not given) -51.3%, O=C(Nc1cccc(C(F)(F)F)c1)c1cc(Br)cc(Br)c1O -60.4%, C=CC1=C2C=C(C3CC3)N(CC(C)C)C=C2C(=O)C(C)(OC(=O)c2ccco2)C1=O (stereo not given) -19.6% [at 10 µM], O=C(Cc1ccc(F)cc1)NC1CCCC1 14.1%, CC(C)=CCC[C@]1(C)[C@@H](CC=C(C)C)C[C@@]2(CC=C(C)C)C(=O)[C@]1(C(=O)C(C)C)C(=O)C(CC=C(C)C)=C2O -130%, COc1ccc(/C=C2\NC(=O)[C@@H]3Cc4ccccc4CN3C2=O)cc1 -17.8%, C[C@H]1Cc2c(-c3ccccc3)nc3c(c2CO1)CN(C(=O)C1CC1)CC3 -5.29% [at 10 µM], COc1ccc(C2CC(=O)Oc3ccc(C(C)(C)C)cc32)cc1 (stereo not given) -9.32%

Potency, active:
N#Cc1ccc(-c2nc3cc(C#N)c(C#N)cc3nc2-c2ccccc2)cc1C#N 2.82 µM, COc1ccc(-c2nc(-c3ccccc3)no2)c(OC)c1 5.62 µM, CC(=O)N1CCN(CC(=O)Nc2ccc(SC(F)F)cc2)CC1 5.62 µM, O=C(NCCSCc1ccccc1)c1ccc(Cl)c(S(=O)(=O)N2CCOCC2)c1 0.398 µM
